Compounds with a hit are over-represented: about 27% of the library has one in this group of screens.
CYP2C19 act – cytochrome P450 2C19 (human) activation; P33261; recombinant CYP2C19, luciferin-H EGE luminescence; stronger effect = higher value; 0 = fully inhibited enzyme, 1 = untreated enzyme; activation factor at 5 µM; 96,000 tested, under 10 active; AID 1025;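 active = activation factor of at least 2 at 5 µM in the primary screen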
Cav32 inh – blocks human Cav3.2 T-type calcium channel; Cav3.2-expressing cells, Fluo-4 calcium fluorescence FDSS; stronger effect = lower value; 4% of 100,000 active; O95180; B-score at 10 µM;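 active = single-dose well whose peak fluorescence ratio is a statistical outlier from its plate by either plate-standardised score or position-corrected B-score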
PTK2B oligo ant – antagonists of human Pyk2 oligomerization; Q14289; Q293 cells, Pyk2 FERM NanoBiT luminescence; stronger effect = lower value; z-score (the deposit names both 25 µM and 10 µM); 0.83% of 99,000 active; AID 1347419;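 active = Z-score of -3 or lower, scaled per plate to the spread of control and sample wells; inactive = z-score above -3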;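 note: negative z-score means lost luminescence so less FERM oligomerization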
CYP2C19 inhib – blocks human cytochrome P450 2C19; P33261; CYP2C19 Supersomes, luciferin-H EGE luminescence, 30 min; inhibition, % at 5 µM; 21% of 96,000 active; AID 778;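 active = CYP2C19 inhibition above a set limit at 5 µM in the primary screen, cut at about 50% in these data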
CYP2C9 activ – increases human cytochrome P450 2C9 activity. P11712. 1.4% of 96,000 active. activation factor at 5 µM. AID 1024. recombinant CYP2C9, luciferin-H conversion, luminescence; stronger effect = higher value; factor 1 = untreated enzyme, 0 = blocked;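 active = activation factor of 2 or more for CYP2C9 at a 5 µM dose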
CYP2C9 inh – blocks human cytochrome P450 2C9 | 20% of 96,000 active | AID 777 | inhibition, % at 5 µM | CYP2C9 Supersomes, luciferin-H conversion, luminescence;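 active = blocking of liver enzyme CYP2C9 beyond about 50% at 5 µM, limit read from the data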
A number is an active result; n = inactive; x = not tested or not shown.

SMILES	CYP2C19 act	Cav32 inh	PTK2B oligo ant	CYP2C19 inhib	CYP2C9 activ	CYP2C9 inh
O=C(COc1ccccc1)NCCc1cn2ccsc2n1	n	n	x	84	n	n
O=C(C1CCN(S(=O)(=O)c2cccc3cccnc23)CC1)N1CCn2c1nc1ccccc12	n	x	x	n	n	n
COc1ccc(CC(=O)NC2=NCCS2)cc1	n	n	n	76	n	n
CCOC(=O)c1cnc(SCC(=O)Nc2nnc(CC)s2)nc1N	n	n	n	n	n	n
COC(=O)C1=C(C)N(CC(C)C)C(=O)/C1=C\c1cccs1	n	n	n	n	n	n
O=S(=O)(c1ccc(Br)cc1)N1CCCC1c1nc2ccccc2s1 (centres undefined)	x	-4.6	n	x	x	x
Clc1ccc2noc(-c3ccccc3)c2c1	n	n	n	n	n	n
CCN(CC)C(c1ccc(C)cc1)c1nnnn1C1CCCCC1 (centres undefined)	n	n	n	95	n	78
CCOC(=O)c1[nH]c(C)c(/C(O)=C2\C(=O)C(=O)N(CCCN(C)C)C2c2cccnc2)c1C (centres undefined)	n	n	n	n	n	n
Cc1c(Cl)cccc1NC(=S)NNc1ncc(C(F)(F)F)cc1Cl	n	n	n	91	2.2	n
Cc1ccc(S(=O)(=O)N(C)/C(=N/S(=O)(=O)c2ccccc2)c2ccccc2)cc1	n	n	n	n	n	n
COC(=O)C1C(O)CCC2CN3CCc4c([nH]c5ccccc45)C3CC21 (centres undefined)	x	n	x	x	x	x
O=C(CSc1ncc(C(F)(F)F)cc1Cl)N1CCN(S(=O)(=O)c2ccc3ccccc3c2)CC1	n	n	n	n	n	n
CN(C(=O)c1ccc(-c2nn(C)c(=O)c3ccccc23)cc1)c1ccccc1	n	n	n	n	n	62
N#Cc1c(/N=C/c2cccs2)sc2c1CCCCC2	n	n	n	70	n	94
N#Cc1c(-c2ccc(Cl)cc2Cl)nc2n(c1=O)CCS2	n	n	n	93	n	62
O=S(=O)(c1ccccc1)N1CCN(c2nnnn2-c2ccccc2)CC1	n	n	n	51	n	n
C=CCn1c(N)c(C(=O)NCc2ccco2)sc1=S	n	n	n	60	n	64
CCc1ccc(C2CC(c3ccc(Cl)cc3)=NNC2=O)cc1 (centres undefined)	n	n	n	84	n	n
CCC1CCC(C(=O)NC(C(=O)Nc2ccc3c(c2)OCCO3)C(C)C)CC1 (centres undefined)	n	x	n	n	n	n
Cc1ccc2occ(CN3CCN(Cc4ccccc4)CC3)c(=O)c2c1	n	x	x	n	n	n
COc1ccc2c(c1)c(C(C)=O)c(C)n2-c1ccccc1	n	n	n	97.0	n	88.5
COc1ccccc1N1CCN(c2nc3ccccc3nc2C(C#N)C(=O)OC(C)C)CC1 (centres undefined)	n	-8.5	n	n	n	66
CC1=Nc2ccccc2N=C(NC(=O)CSc2nnnn2-c2ccccc2)C1c1ccccc1 (centres undefined)	n	x	n	79	n	95
CCC(=O)c1cc2c(cc1NC(=O)c1ccc(C)cc1)OCCO2	n	n	n	n	n	n
SMILES	CYP2C19 act	Cav32 inh	PTK2B oligo ant	CYP2C19 inhib	CYP2C9 activ	CYP2C9 inh
CCCC(C(=O)NC1CCCCC1)N(CC1CCCO1)C(=O)CNS(=O)(=O)c1ccc(F)cc1 (centres undefined)	n	x	n	n	n	n
CCn1cc(Br)c(C(=O)NC(C)c2ccccc2)n1 (centres undefined)	n	n	n	n	n	n
Cc1cccc(NC(=O)c2cc(NC(=O)CCCC(=O)O)ccc2Cl)n1	n	n	n	n	n	n
COC(=O)c1cccc(NC(=O)Cc2ccc(OC)cc2)c1C	n	n	n	92	n	67
Cc1ccc(S(=O)(=O)N(Cc2cc3cc4c(cc3[nH]c2=O)OCCO4)CC2CCCO2)cc1 (centres undefined)	n	n	n	n	n	n
CCc1cc(C(=O)Cc2nc3ccccc3[nH]2)c(O)cc1O	n	n	n	86.6	n	53.7
Clc1ccc(C2=Nn3c(nnc3-c3cccs3)SC2)cc1	x	n	n	x	x	x
CCNc1nc(NCC)nc(OCCOC(C)=O)n1	x	n	n	x	x	x
Cc1cccc(Nc2nc(N)nc(CN3CCN(c4ccccc4F)CC3)n2)c1	x	-4.93	n	x	x	x
Cn1ccnc1SCc1ccc([N+](=O)[O-])cc1	n	n	n	55	n	n
CCOP(=O)(OCC)C(NCc1ccccc1)c1ccc(Br)cc1 (centres undefined)	n	n	n	54	n	n
C=CCNc1sc(C(=O)c2ccccc2)c(N)c1C#N	n	n	n	n	n	n
Cc1ccc(S(=O)(=O)N2CCCC2C(=O)Nc2nc3c(s2)CCCC3)cc1 (centres undefined)	n	n	n	n	n	89.8
CC1(C)Cc2c(sc(NC(=O)c3ccco3)c2C#N)C(C)(C)N1	n	n	x	n	n	n
Cc1ccc2nc(NCc3ccccc3)[nH]c2c1	n	n	n	88	n	n
COC(=O)c1nnn(CC(=O)Nc2cccc(Cl)c2C)c1C(=O)OC	n	n	n	89.5	n	n
CCOc1ccccc1NC(=O)CSc1nnc(-c2ccco2)o1	n	n	n	n	n	n
O=C(O)CSc1ncnc2sc3c(c12)CCC3	n	x	n	n	n	n
CC(C)NC(=O)COc1ccc(Cl)cc1Cl	n	n	n	n	n	n
COc1ccc(NC(=O)COc2ccc(N(C)S(=O)(=O)c3ccc(C)cc3)cc2)cc1	x	x	n	x	x	x
Cc1cc(C)c2nc(-c3ccccn3)cc(C(=O)Nc3ccc(S(=O)(=O)Nc4cc(C)on4)cc3)c2c1	n	n	-3.03	n	n	n
O=C(c1ccc(C#CC2(O)CCCCC2)cc1)N1CCN(C(c2ccccc2)c2ccccc2)CC1	n	-5.13	n	n	n	68.0
CCc1nn(C(C)C(=O)N2CCN(Cc3ccccc3)CC2)c(=O)c2cc3occc3n12 (centres undefined)	n	n	n	66	n	67
C[C@@H]1CC[C@]2(O[C@H](CCO)C[C@H](O)[C@H]2O)O1	x	n	x	x	x	x
CCCn1c(Sc2nnnn2-c2ccccc2)n[nH]c1=O	n	n	n	n	n	n
O=C(NC(CSSCC(NC(=O)c1ccccc1)C(=O)O)C(=O)O)c1ccccc1 (centres undefined)	x	n	x	x	x	x
COc1cccc(NC(=O)c2ccccc2-c2nc(-c3cccc(C)c3)no2)c1	n	n	n	n	n	61.1
Cc1ccc(Cn2nnc3c(=O)[nH]c(C4CCN(C(=O)Cc5cccs5)CC4)nc32)cc1	n	n	n	n	n	89
O=C(NCc1cccs1)Nc1ccc(Cl)cc1	x	x	n	x	x	x
O=c1c2ccccc2c(-c2ccccc2)nn1-c1cc(Cl)ccc1[N+](=O)[O-]	n	-6.92	n	61.0	n	n

Screening results as filed in PubChem BioAssay.
